Screens as filed in PubChem BioAssay.
Rows were chosen to be rich in hits. Some 10% of all compounds tested hit in one or more screens of this group.
G9a inh – inhibitors of human histone lysine methyltransferase G9a; Q96KQ7; G9a H3K9 monomethylation, AlphaScreen, 2 h; Potency, µM (doses to about 102 µM), without a hit: at the highest dose activity, negative = inhibition, actives largely listed as inhibitors; hit rate 8.8% among 350,000; further: potency means the concentration at half of the fitted maximal effect; on the % scale 0 is the no-effect control and ±100 the full control effect; nearly all actives have a fitted effect of over 75% in size
Target sequence (Q96KQ7 913-1193 limits assumed): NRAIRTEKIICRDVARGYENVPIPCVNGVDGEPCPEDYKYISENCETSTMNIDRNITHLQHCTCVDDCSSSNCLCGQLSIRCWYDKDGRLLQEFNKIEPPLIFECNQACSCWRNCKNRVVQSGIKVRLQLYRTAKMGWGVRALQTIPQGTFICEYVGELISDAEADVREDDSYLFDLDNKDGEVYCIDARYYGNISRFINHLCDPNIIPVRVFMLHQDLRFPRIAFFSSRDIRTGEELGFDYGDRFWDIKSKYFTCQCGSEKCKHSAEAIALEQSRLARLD
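AlphaScreen detection with an anti-monomethyl H3K9 antibody quantified product after a 2 h room-temperature reaction containing 500 nM biotinylated H3K9 peptide, 20 µM SAM and 20 nM enzyme, which had been preincubated 15 min with compound.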
HP1b chromo inh – HP1-beta chromodomain-methylated histone interaction inhibition. P83916. AlphaScreen HP1-beta / biotin-H3K9me3 peptide binding. Potency, µM (doses to about 114 µM), without a hit: top-dose activity change, negative = inhibition, hits mostly inhibitors. hit rate 0.56% among 390,000. AID 540317; further: potency means the concentration at half of the fitted maximal effect; nearly all actives have a fitted effect of over 70% in size
Target sequence (P83916 whole entry, looked up): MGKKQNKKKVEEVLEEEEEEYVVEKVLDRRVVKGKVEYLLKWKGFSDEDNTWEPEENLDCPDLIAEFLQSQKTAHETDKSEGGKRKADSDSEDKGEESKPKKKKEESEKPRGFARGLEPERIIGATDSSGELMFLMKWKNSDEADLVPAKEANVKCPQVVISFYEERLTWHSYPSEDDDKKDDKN
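Compound inhibition of the preformed complex between 50 nM HP1-beta and 50 nM biotinylated H3K9me3 peptide was read by AlphaScreen. Buffer was PBS pH 7.4 with 0.01% Tween-20. Incubations ran 30 min at room temperature, with 10 ug/mL donor/acceptor beads.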
BAZ2B inh – BAZ2B (human) inhibition | Q9UIF8 | AlphaScreen BAZ2B-H3K14Ac peptide displacement | Potency, µM (highest dose often 114 µM), for inactives: at the highest dose activity change, negative = inhibition, actives largely listed as inhibitors | hit rate 4.4% among 360,000 | AID 504333; further: potency means the concentration at half of the fitted maximal effect; on the % scale 0 is the no-effect control and ±100 the full control effect; nearly all actives have a fitted effect of over 60% in size
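BAZ2B (50 nM) with biotin-H3(5-23)K14Ac peptide (50 nM) in PBS pH 7.4, 0.01% Tween-20, preformed 30 min, then compound 30 min at room temperature; top concentration 110uM. AlphaScreen streptavidin donor/nickel chelate acceptor beads (10 ug/mL final), 20 min dark, signal read.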
JMJD2A Tudor inh – JMJD2A Tudor domain (human) inhibition; AID 504339; AlphaScreen JMJD2A-Tudor / H3K4me3 peptide binding; Potency, µM (highest dose often 114 µM), for the others: top-dose activity change, negative = inhibition, hits mostly inhibitors; hit rate 4.4% among 390,000; O75164; further: potency means the concentration at half of the fitted maximal effect; on the % scale 0 is the no-effect control and ±100 the full control effect; nearly all actives have a fitted effect of over 50% in size
CtBP-E1A inh – inhibitors of CtBP/E1A interaction; AID 651724; AlphaScreen GST-E1A/His-CtBP binding, 1536-well; stronger effect = lower value; hit rate 0.49% among 340,000; activity change, % (no concentration beside the values); in the data active means activity change below about -65%; inconclusive means mostly about -30% to -63%; further: on the % scale 0 is the no-effect control and ±100 the full control effect
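Homogeneous bead-based format: GST-tagged E1A captured on glutathione donor beads, His-tagged CtBP on nickel acceptor beads; compounds precede bead addition by 2 h at 37 °C.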
Six1-Eya2 blk – blocks human Six1 binding to Eya2; Q15475+O00167; AlphaScreen GST-Six1/His-Eya2 binding, biochemical; stronger effect = lower value; activity change, % (concentration not given with the values); hit rate 0.56% among 360,000; AID 651725; in the data active means activity change below about -65%; inconclusive means mostly about -30% to -63%; further: on the % scale 0 is the no-effect control and ±100 the full control effect
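Homogeneous AlphaScreen proximity assay pairing GST-Six1 with His-tagged Eya2 (added as 5X mix: 250 nM and 500 nM) in 50 mM Tris pH 8.0, 300 mM NaCl, 1 mM TCEP. Glutathione donor and nickel acceptor beads; 1 h, 37 °C, dark.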
* = called active by the depositor; ? = inconclusive; . = no result given; [ ] = dose if it differs, or a comment. Unless noted, the call rests on the fitted dose curve; in most records, active means well fitted inhibition curve with a large enough effect; inconclusive means small, poorly fitted or top-dose-only effect; inactive means no such curve, though single readings can be large or run the other way.

SMILES	G9a inh	HP1b chromo inh	BAZ2B inh	JMJD2A Tudor inh	CtBP-E1A inh	Six1-Eya2 blk
O=C(CCS(=O)(=O)c1ccc(Br)cc1)NC1CCCC1	45µM*	-28%	50µM*	50µM*	7	-10
CCc1nc(-c2cc(S(=O)(=O)N3CCN(c4ccc(F)cc4)CC3)ccc2OC)no1	?	27%	-26%	-17%	.	.
C=C(CN(C)C)C(=O)c1cc(C)ccc1C	.	35µM*	.	89µM*	9	4
Cc1cc(C(C#N)c2cccc(Cl)c2)n2ncnc2n1 (stereo not drawn)	8.9µM*	-6%	?	?	-9	-21
CC(C)c1ccc(C2c3c(-c4ccccc4O)n[nH]c3C(=O)N2Cc2ccncc2)cc1 (stereo not drawn)	5%[59 µM]	53%	-4%	-30%	.	.
O=C(CNC(=O)c1ccccc1Cl)OCc1cc(=O)n2ccsc2n1	-3%[59 µM]	49%	1%	1%	.	.
Cc1ccc(CNC(=O)N2CCC(CN3CCC(C)CC3)CC2)cc1	-3%[59 µM]	0%	-3%	-16%	.	.
CCOc1ccc(CCNC(=O)c2cn(C)c3ccc(S(=O)(=O)N4CCCCCC4)cc3c2=O)cc1OCC	-6%[59 µM]	15%	.	-17%	.	.
Cc1cc(SCC(=O)c2ccccc2)nc(=O)[nH]1	22µM*	-7%	-22%	-31%	-15	-4
COCCn1c(N)c(N(Cc2ccccc2)C(=O)CSCC(=O)Nc2ccc(C)cc2)c(=O)[nH]c1=O	32µM*	34%	-4%	-7%	5	0
CCc1ccc(CN(Cc2cn[nH]c2-c2ccc(OC)cc2)C(=O)Nc2cc(Cl)ccc2OC)cc1	-12%[59 µM]	51%	-1%	3%	.	.
CN(CC(=O)O)c1ccc(S(=O)(=O)N2CCOCC2)cc1[N+](=O)[O-]	42%	50%	12%	-5%[57.1 µM]	-23	3
COc1cc(CNc2nc3c(C)cc(C)cc3s2)ccc1O	45µM*	-18%	50µM*	?	-2	-3
O=[N+]([O-])c1ccccc1S(=O)(=O)N1CCN(C2CCN(Cc3ccccc3)CC2)CC1	-29%	?	-28%	0.71µM*	-3	-18
CCCc1cc(=O)[nH]c2nnc(SCCC(C)C)n12	10%[59 µM]	46%	4%	-3%	.	.
CCCCC(=O)NC(=S)Nc1ccccc1N1CCCCC1	17%[59 µM]	16%	-6%	-12%	7	18
CNc1ccc(Br)cc(C(=O)/C=C/c2cccc(OC)c2)c1=O	7.9µM*	?	45µM*	45µM*	-3	-3
Cc1ccc(C)c(N2CCN(C(=O)c3ccc(Cn4c(=S)[nH]c5ccc(N6CCOCC6)cc5c4=O)cc3)CC2)c1	40µM*	31%	?	-11%	0	-4
Cc1cc(N2CCCC2)ccc1NC(=O)COc1ccccc1	7.1µM*	-7%	-36%	?	-7	-5
CCCC(=O)Nc1nnc(SCC(=O)N2CCCCC2)s1	18µM*	?	3%	71µM*	-8	-3
CCc1ccc2occ(CC(=O)N(Cc3ccc(N(C)C)cc3)C3CCS(=O)(=O)C3)c2c1 (stereo not drawn)	13µM*	?	20µM*	40µM*	.	.
CCc1ccccc1NC(=O)CN1CCCN(Cc2cc(C)ccc2C)S1(=O)=O	?	50%	-2%	14%	.	.
Cc1nc(N2CCOCC2)c2c(C(=O)N(C)c3ccccc3)c(C)oc2n1	-22%[59 µM]	-1%	11%[57.1 µM]	-18%	.	.
O=C(CCS(=O)(=O)c1ccccc1)Nc1nc2ccc(F)cc2s1	-8%	27%	13%	-3%	-3	5
O=C(O)c1cccc(S(=O)(=O)Nc2ccc(-c3ccccc3)cc2)c1	.	14%	.	-20%	0	-1
SMILES	G9a inh	HP1b chromo inh	BAZ2B inh	JMJD2A Tudor inh	CtBP-E1A inh	Six1-Eya2 blk
Cc1cc(OCC(=O)OCC(=O)N2c3ccccc3NC(=O)C2(C)C)ccc1Cl	18%[12.7 µM]	2%	79µM*	?	3	-5
CCCCn1c(N)c(N(CCOC)C(=O)COC(=O)CNC(=O)c2ccc(Cl)c(Cl)c2)c(=O)[nH]c1=O	.	57%	.	-7%	35	18
COc1ccc(-c2sc3ccccc3c2C#CC2(O)CCCCC2)cc1	.	51%	46%	-3%	8	1
CC(=O)c1ccc(NC(=S)N2CCN(c3cccc(Cl)c3)CC2)cc1	10%	18%	-12%	-7%	1	-1
CC(=O)N1CCN(c2ccc(NCc3cccc(C)c3)cc2)CC1	?	-12%	?	?	.	.
CCN(CC)c1ccc(NC(=O)COC(=O)CSc2ccc(Br)cc2C)cc1	8.9µM*	16µM*	10µM*	18µM*	2	?
COc1ccc(S(=O)(=O)NCc2cccn2Cc2cccc(C)c2)cc1OC	-3%[12.7 µM]	5%	?	-27%	.	.
O=C(Cn1c(=O)nc(-c2ccccc2)c2cc(Cl)ccc21)Nc1ccc(F)c(Cl)c1	-21%[59 µM]	15%	0%	-6%	.	.
Cc1n[nH]c(=O)c2c(NC(=O)COC(=O)Cc3c(F)cccc3Cl)oc(C)c12	25µM*	40%	-3%	-8%	-2	-8
COc1ccccc1Nc1nnc(SCc2nnc(-c3cc(OC)c(OC)c(OC)c3)o2)s1	14µM*	6%	-28%	?	-10	-15
Cc1ccc(NC(=O)CSCc2cc(=O)c3ccccc3[nH]2)c(C)c1	13%[59 µM]	25%[57 µM]	11%	-7%	.	.
COc1ccccc1NC(=O)C1CCN(c2cnccn2)CC1	3%[59 µM]	11%	-10%	-11%	.	.
CC(=O)Nc1ccc(NC(=O)C(c2ccccc2)N2Cc3ccccc3C2=O)cc1 (stereo not drawn)	-31%[59 µM]	22%	2%	-6%	.	.
O=c1c2cc3c(cc2n(Cc2ccc(Cl)cc2)c(=O)n1Cc1nc(-c2ccccc2)no1)OCO3	-55%[59 µM]	27%	-24%	-18%	.	.
Cc1ccc(NC(=O)c2cc3c(=O)n(Cc4ccco4)ccc3nc2C)cc1C	-12%[59 µM]	24%	-28%	?	.	.
Cc1c(Cl)cccc1NC(=O)Cn1cnc2nc3c(cc2c1=O)CCCC3	-6%[59 µM]	26%[57 µM]	5%	?	.	.
COC(=O)c1cccc(NC(=O)COC(=O)CSc2nc(C)cc(C)n2)c1	0%[59 µM]	26%	-3%	-21%	22	0
O=[N+]([O-])c1cc(N=Nc2ccc3ccccc3c2)ccc1O	3.2µM*	-17%	?	?	.	-1
COc1ccc2c(C)cc(SCC(=O)NC3CCCCC3)nc2c1	.	21%	.	-10%	-13	5
